Drawing on ChEMBL document CHEMBL2218924, “A broad activity screen in support of a chemogenomic map for kinase signalling research and drug discovery” (Biochem J, 2013), this text covers residual activity for three compounds.

Each structure is given as a SMILES string.

Experiment [1] concerns the target Death-associated protein kinase 1 (Homo sapiens) (UniProt P53355). Particulars: at 10 µM.
For experiment [2], the target named is T1, Serine/threonine-protein kinase DCLK2 (Homo sapiens) (UniProt Q8N568).
T1 sequence (whole entry): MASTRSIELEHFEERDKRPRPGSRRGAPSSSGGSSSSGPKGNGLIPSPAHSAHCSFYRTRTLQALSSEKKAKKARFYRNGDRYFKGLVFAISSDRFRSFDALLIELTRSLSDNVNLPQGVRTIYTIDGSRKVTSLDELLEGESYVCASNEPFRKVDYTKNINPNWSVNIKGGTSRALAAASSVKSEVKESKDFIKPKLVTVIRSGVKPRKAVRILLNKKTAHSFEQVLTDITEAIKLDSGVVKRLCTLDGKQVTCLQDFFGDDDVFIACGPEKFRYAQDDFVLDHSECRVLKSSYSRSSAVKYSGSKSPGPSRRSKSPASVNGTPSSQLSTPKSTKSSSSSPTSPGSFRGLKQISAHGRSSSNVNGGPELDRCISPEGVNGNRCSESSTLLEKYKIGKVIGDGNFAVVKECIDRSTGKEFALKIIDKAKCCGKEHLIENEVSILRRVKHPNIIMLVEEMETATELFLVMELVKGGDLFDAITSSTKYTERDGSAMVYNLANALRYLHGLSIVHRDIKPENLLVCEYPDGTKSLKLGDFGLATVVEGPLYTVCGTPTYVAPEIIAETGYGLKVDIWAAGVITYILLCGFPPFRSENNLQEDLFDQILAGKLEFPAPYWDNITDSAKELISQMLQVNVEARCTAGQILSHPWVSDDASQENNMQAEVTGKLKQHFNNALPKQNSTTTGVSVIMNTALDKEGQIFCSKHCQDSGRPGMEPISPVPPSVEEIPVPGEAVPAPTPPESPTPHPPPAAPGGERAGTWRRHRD
As to conditions: at 1 µM.

Experiment [3] addresses T1, Serine/threonine-protein kinase DCLK2 (Homo sapiens). As to conditions: at 10 µM.
Experiment [4] has as its target T2, Discoidin domain-containing receptor 2 (Homo sapiens) (UniProt Q16832).
T2 sequence (whole entry): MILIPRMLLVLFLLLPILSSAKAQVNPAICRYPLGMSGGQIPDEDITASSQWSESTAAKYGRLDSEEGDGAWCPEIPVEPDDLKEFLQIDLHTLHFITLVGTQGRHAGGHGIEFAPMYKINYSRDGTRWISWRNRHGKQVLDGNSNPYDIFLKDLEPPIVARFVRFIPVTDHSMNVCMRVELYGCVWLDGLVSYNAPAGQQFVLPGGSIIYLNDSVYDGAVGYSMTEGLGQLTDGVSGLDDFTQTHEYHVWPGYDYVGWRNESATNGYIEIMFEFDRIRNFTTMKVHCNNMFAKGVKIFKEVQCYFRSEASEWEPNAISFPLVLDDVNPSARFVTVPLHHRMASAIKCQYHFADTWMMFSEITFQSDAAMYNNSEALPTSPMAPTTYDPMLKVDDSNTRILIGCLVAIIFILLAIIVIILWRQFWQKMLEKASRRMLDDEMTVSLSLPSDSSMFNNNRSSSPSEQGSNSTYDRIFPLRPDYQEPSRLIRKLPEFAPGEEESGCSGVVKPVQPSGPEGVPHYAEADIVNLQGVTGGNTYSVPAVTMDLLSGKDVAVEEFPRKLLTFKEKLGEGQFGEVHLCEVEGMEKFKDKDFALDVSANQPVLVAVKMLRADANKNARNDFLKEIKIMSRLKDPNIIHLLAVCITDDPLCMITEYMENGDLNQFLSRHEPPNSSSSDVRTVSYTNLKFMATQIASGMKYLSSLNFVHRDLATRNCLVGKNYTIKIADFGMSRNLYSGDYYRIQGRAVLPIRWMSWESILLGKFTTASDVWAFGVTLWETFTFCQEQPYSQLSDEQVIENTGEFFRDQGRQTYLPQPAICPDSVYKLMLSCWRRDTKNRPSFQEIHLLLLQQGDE
Particulars: at 1 µM.

Experiment [5] deals with T2, Discoidin domain-containing receptor 2 (Homo sapiens). Particulars: at 10 µM.
The target of experiment [6] is T3, Myotonin-protein kinase (Homo sapiens) (UniProt Q09013).
T3 sequence (whole entry): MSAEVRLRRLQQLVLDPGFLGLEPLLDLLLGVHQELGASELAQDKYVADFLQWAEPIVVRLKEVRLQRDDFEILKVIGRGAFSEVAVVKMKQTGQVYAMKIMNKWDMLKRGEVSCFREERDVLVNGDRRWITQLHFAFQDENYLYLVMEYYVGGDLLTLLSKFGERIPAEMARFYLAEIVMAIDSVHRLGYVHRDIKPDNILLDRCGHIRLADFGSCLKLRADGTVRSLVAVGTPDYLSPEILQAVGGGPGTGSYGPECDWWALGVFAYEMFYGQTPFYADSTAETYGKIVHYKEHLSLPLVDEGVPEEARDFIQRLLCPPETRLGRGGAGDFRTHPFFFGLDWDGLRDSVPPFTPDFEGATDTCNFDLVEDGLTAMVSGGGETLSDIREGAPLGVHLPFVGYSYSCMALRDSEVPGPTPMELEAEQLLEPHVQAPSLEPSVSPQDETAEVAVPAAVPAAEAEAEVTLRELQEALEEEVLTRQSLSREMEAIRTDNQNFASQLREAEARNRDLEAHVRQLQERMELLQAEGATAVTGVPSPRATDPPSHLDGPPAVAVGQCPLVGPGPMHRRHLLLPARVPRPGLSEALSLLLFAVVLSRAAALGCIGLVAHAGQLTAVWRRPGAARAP
Particulars: at 1 µM.

The target in experiment [7] is T3, Myotonin-protein kinase (Homo sapiens). As to conditions: at 10 µM.
Experiment [8] addresses T4, Ephrin type-A receptor 1 (Homo sapiens) (UniProt P21709).
T4 sequence (whole entry): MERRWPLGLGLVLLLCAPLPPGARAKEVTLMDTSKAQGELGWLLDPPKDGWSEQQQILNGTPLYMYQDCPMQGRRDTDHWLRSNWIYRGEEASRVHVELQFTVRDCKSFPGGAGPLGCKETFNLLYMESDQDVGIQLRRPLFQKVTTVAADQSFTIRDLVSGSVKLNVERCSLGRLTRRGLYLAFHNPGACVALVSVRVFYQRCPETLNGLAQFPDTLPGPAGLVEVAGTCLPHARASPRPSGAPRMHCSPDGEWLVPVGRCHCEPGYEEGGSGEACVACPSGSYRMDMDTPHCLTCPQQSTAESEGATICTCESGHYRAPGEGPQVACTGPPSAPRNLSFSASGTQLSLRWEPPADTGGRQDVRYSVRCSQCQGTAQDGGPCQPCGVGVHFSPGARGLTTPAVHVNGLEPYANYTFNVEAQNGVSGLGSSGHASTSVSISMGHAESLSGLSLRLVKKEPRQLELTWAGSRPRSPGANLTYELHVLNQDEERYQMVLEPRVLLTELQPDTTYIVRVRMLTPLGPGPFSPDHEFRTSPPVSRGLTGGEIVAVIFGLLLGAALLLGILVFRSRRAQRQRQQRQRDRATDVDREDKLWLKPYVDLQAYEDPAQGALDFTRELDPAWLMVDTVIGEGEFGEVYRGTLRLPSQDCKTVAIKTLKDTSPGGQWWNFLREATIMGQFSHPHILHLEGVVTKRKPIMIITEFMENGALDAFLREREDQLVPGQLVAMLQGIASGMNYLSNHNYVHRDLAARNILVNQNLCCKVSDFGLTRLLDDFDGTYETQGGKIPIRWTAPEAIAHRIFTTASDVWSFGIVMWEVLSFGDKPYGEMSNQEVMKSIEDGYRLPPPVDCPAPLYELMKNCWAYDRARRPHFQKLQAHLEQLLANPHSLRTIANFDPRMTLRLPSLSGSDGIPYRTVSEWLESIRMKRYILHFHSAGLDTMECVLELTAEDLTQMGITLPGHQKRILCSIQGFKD
Particulars: at 1 µM.

Experiment [9] has as its target T4, Ephrin type-A receptor 1 (Homo sapiens). Particulars: at 10 µM.
The target in experiment [10] is Ephrin type-A receptor 2 (Homo sapiens) (UniProt P29317). As to conditions: at 1 µM.
Sequence of Ephrin type-A receptor 2 (Homo sapiens) (P29317 whole entry): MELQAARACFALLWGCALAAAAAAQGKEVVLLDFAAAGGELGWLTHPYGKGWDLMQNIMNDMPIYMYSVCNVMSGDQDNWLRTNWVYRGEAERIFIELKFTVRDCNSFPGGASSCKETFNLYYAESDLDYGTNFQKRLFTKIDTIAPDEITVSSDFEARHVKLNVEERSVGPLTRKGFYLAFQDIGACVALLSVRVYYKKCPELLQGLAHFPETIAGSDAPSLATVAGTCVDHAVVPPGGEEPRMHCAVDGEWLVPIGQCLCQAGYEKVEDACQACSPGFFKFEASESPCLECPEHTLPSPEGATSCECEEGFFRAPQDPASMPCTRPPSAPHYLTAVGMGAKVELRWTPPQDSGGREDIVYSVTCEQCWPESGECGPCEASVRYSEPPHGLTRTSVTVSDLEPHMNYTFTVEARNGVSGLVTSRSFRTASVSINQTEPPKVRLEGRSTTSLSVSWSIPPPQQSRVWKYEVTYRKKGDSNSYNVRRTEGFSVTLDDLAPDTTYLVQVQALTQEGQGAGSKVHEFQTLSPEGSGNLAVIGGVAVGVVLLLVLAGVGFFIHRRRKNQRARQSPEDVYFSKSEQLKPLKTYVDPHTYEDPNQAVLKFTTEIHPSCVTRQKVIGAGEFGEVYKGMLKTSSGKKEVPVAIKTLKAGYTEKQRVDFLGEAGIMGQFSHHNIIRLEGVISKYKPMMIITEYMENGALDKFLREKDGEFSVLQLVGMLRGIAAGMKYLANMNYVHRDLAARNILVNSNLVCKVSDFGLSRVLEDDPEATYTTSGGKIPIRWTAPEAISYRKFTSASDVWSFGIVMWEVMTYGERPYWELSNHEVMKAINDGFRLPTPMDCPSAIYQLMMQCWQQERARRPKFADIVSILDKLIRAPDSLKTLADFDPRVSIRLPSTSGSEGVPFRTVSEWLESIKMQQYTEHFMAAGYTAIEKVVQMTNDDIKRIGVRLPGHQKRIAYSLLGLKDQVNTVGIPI
Experiment [11] has the same target. As to conditions: at 10 µM.
Experiment [12] deals with T5, Ephrin type-A receptor 3 (Homo sapiens) (UniProt P29320).
T5 sequence (whole entry): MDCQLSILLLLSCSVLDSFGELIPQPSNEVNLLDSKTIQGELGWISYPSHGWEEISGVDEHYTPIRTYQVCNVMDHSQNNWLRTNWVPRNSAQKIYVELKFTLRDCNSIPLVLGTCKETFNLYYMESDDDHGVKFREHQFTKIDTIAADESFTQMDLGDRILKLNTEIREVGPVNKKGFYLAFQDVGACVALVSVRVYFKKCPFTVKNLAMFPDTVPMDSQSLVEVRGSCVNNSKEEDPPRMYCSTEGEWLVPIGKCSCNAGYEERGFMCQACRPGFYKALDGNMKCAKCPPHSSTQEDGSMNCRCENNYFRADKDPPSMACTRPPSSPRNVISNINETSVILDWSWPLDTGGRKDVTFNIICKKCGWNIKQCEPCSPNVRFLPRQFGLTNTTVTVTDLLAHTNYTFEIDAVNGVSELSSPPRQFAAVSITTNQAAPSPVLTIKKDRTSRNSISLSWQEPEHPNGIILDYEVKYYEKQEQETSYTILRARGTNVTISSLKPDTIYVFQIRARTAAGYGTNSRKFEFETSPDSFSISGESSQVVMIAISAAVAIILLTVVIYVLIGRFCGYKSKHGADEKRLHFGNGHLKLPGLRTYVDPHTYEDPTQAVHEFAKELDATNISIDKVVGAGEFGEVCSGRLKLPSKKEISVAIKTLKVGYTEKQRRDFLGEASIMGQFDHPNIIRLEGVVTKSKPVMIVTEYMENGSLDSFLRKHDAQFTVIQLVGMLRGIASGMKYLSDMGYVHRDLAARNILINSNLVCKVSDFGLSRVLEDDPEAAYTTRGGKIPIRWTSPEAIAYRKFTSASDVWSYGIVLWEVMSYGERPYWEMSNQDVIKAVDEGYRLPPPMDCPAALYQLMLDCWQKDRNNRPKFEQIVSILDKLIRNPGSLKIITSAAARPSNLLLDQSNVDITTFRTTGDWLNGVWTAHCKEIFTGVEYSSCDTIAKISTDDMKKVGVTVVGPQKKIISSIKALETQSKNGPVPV
As to conditions: at 1 µM.

Experiment [13] deals with T6, Serine/threonine-protein kinase 17A (Homo sapiens) (UniProt Q9UEE5).
T6 sequence (whole entry): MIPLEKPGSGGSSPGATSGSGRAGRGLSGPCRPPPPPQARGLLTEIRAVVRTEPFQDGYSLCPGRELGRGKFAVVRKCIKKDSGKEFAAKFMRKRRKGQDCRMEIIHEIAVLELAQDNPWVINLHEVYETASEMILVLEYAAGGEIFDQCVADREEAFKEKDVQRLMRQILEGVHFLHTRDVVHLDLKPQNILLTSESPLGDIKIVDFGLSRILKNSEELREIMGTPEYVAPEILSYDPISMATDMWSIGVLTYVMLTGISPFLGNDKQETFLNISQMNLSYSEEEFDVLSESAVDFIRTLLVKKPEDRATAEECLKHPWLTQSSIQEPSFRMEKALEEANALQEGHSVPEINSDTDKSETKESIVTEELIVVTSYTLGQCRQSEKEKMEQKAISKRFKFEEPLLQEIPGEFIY
Particulars: at 1 µM.

The target of experiment [14] is T7, Dual specificity tyrosine-phosphorylation-regulated kinase 2 (Homo sapiens) (UniProt Q92630).
T7 sequence (whole entry): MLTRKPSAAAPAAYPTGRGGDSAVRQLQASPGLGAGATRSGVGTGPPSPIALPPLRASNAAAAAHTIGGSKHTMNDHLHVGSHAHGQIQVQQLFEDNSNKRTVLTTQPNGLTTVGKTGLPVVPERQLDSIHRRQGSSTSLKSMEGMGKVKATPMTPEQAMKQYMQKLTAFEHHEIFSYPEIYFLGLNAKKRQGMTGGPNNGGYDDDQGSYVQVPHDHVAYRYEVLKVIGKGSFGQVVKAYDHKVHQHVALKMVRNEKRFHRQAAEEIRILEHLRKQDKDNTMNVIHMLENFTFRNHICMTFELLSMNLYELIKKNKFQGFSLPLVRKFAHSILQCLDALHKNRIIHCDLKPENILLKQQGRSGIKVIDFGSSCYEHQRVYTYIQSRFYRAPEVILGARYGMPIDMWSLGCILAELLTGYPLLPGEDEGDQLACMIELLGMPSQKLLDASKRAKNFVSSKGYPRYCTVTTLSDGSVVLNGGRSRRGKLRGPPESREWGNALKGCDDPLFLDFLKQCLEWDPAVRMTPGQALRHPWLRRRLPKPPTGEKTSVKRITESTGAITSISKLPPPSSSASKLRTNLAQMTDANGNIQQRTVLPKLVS
As to conditions: at 10 µM.

Sequence of Death-associated protein kinase 1 (Homo sapiens) (P53355 whole entry, looked up): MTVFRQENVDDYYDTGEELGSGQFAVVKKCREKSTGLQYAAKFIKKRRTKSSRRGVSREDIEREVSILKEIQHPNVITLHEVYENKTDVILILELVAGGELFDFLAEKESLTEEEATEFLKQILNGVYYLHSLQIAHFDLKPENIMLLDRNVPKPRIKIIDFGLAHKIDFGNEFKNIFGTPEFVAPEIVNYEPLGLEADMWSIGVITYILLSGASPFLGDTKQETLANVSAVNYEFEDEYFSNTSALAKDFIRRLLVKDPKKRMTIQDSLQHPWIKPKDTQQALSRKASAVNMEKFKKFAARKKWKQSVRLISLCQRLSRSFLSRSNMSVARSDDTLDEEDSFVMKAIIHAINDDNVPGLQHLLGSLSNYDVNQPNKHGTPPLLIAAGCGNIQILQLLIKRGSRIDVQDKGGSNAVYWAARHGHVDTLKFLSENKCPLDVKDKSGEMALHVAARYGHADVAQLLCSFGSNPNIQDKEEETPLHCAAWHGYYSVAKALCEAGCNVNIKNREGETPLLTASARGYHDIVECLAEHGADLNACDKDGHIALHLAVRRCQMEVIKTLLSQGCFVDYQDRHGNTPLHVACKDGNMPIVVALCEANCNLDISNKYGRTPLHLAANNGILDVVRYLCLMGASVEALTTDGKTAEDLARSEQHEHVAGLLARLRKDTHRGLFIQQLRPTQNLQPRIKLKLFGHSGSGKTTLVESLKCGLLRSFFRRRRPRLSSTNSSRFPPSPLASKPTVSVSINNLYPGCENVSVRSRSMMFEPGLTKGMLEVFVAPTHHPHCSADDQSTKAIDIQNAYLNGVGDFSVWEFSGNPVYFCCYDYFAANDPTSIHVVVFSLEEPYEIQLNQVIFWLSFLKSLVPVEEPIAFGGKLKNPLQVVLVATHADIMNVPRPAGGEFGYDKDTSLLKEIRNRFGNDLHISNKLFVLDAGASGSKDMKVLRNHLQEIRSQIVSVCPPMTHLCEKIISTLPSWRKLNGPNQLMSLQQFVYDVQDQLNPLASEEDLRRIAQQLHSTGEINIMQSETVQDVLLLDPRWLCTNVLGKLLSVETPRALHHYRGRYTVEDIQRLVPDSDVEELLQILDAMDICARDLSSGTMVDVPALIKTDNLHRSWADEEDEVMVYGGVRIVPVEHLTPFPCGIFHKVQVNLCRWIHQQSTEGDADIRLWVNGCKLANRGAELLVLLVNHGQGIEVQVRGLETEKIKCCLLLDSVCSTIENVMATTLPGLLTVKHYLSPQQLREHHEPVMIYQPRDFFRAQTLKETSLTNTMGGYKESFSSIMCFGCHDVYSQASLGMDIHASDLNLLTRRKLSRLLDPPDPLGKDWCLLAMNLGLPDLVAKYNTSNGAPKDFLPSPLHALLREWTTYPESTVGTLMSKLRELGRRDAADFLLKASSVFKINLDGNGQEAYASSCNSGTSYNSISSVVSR

As a reminder, the residual activity is the signal under treatment as a percentage of the control signal. For the compound `COc1cc2nccc(Oc3ccc(NC(=O)Nc4cc(C)on4)c(Cl)c3)c2cc1OC`, the residual activity is 69% in experiment [1]; 99% in experiment [2]; 104% in [3]; 1% in experiment [4]; 0% in experiment [5]; 100% in experiment [6]. The residual activity in [7] is 148%; in experiment [8], 10%; in experiment [9] it was 6%; in [10], -3%; in experiment [11], -3%; in [12], 1%.

Consider `CN(C)S(=O)(=O)c1ccc2c(c1)/C(=C/c1cc3c([nH]1)CCCC3)C(=O)N2`, for which the residual activity in experiment [1] was determined as 99%; in [2], 55%; in experiment [3] it was 55%; in experiment [6] it was 113%; in experiment [7] it was 92%; in experiment [13] it was 70%. The residual activity in experiment [14] stood at 91%; in [8], 96%; in experiment [9], 96%; in [10], 89%; in experiment [12], 91%.

In the case of `NC(=O)c1ccc(-c2nc(-c3ccc4c(c3)OCCO4)c(-c3ccccn3)[nH]2)cc1`, the residual activity in experiment [1] came out at 78%; in experiment [4], 98%; in [5] it was 97%; in [6], 93%; in experiment [7], 97%; in [13], 89%. Moreover, the residual activity in experiment [12] amounted to 100%.
